According to PubChem BioAssay (NCATS):
Records with an inconclusive call do not appear. A call without a number means that no potency is given here. Activity calls are given as the source filed them. The call rests on the fitted dose curve; in most records, active means well fitted curve in the direction sought with a large enough effect; inconclusive means small, poorly fitted or top-dose-only effect, or another doubt; inactive means no such curve, though single readings can be large; an effect the other way counts as inactive or inconclusive.

Experiments:
[1] = tested on: Zika virus NS2B-NS3 protease; test: Primary screen GU AMC qHTS for Zika virus inhibitors (AID 1347154); further: nearly all actives have a fitted effect of over 70% in size
Method in brief: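 Unlinked Zika NS2B hydrophilic domain–NS3 protease complex at 25 nM in 10 mM Tris-HCl pH 8.0, 0.01% Tween 20, with an AMC peptide substrate. Fluorescence change (340/450 nm) over 15 min at room temperature, normalized to controls, fitted to 4-parameter Hill.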

[2] = tested on: Zika virus NS2B-NS3 protease (unlinked complex); test: Primary screen GU Rhodamine qHTS for Zika virus inhibitors: Unlinked NS2B-NS3 protease assay (AID 1347159); further: nearly all actives have a fitted effect of over 60% in size
Method in brief: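 In dose–response format, inhibition of unlinked protease (25 nM) was measured with 1.5 microM bis-peptide Rhodamine110 substrate. Aprotinin served as the intraplate control.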

[3] = tested on: Zika virus NS2B-NS3 protease (linked construct); test: Primary screen NINDS Rhodamine qHTS for Zika virus inhibitors (AID 1347160); settings: outcome: dose series up to 57.1 µM unless noted; further: nearly all actives have a fitted effect of over 55% in size
Method in brief: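 Each compound, titrated, sat 15 min with 25 nM linked protease before 1.5 microM Rhodamine110 substrate went in. Fluorescence gain over the next 15 min, in pH 8.0 Tris with Tween 20, gave Hill-fitted curves.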

[4] = molecular target: Protein phosphatase 1D (Homo sapiens) (UniProt O15297); test: RapidFire Mass Spectrometry qHTS Assay for Modulators of WT P53-Induced Phosphatase 1 (WIP1) (AID 1347424); further: series mostly up to about 63 µM
Method in brief: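 RapidFire MS readout of dephosphorylated VEPPL-S-QETFS product, with 1 uM isotope-labelled peptide standard. Reaction: 10 nM WIP1, 2 uM phosphopeptide substrate, 5 min, room temperature, after 1 h compound preincubation; stopped with 0.5% formic acid.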

[5] = qHTS to identify inhibitors of the type 1 interferon - major histocompatibility complex class I in skeletal muscle: primary screen against the NCATS Pharmaceutical Collection (AID 1347407);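 further: luminescence of HiBiT knocked into endogenous HLA-B as interferon-induced MHC class I level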; further: potency means the concentration at half of the fitted maximal effect
Method in brief: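 Compounds […] were added to CRISPR-engineered HLA-B-HiBiT C25cl48 human myoblasts with 4.0 ng/ml IFN-beta. After 24 hrs at 37 C, cells were lysed and HiBiT luminescence measured.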

[6] = qHTS to identify inhibitors of the type 1 interferon - major histocompatibility complex class I in skeletal muscle: primary screen against the NCATS Mechanism Interrogation Plate v5.0 (MIPE) Libary (AID 1347411); further: nearly all actives have a fitted effect of over 65% in size; further: potency means the concentration at half of the fitted maximal effect
Method in brief: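 Luminescence from CRISPR HiBit-tagged endogenous HLA-B in human myoblasts reported MHC class I level after 24 h of IFN-beta (4 ng/ml) plus compound. Compounds ran as 11-point 1:3 series, top 46 uM final.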

Chain of Protein phosphatase 1D (Homo sapiens) (O15297 whole entry, looked up): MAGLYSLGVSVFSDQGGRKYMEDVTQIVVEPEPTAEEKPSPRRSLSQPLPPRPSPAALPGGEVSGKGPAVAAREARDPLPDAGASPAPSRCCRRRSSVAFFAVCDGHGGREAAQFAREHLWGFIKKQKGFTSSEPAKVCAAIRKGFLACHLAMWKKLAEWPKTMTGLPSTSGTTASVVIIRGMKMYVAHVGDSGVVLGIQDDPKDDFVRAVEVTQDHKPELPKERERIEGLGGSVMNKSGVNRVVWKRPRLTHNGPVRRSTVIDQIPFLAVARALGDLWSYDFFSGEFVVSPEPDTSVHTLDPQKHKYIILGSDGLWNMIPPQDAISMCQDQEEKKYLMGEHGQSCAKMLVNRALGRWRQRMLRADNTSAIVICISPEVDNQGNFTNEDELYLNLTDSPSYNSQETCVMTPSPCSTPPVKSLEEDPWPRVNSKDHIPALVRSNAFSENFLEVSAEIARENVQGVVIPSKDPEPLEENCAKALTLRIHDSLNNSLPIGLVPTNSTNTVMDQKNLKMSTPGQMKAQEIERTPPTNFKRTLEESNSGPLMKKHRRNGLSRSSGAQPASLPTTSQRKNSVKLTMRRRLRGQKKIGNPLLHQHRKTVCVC

Row | SMILES | Potency [1] | Potency [2] | outcome [3] | outcome [4] | Potency [5] | Potency [6]
1 | CCCCc1oc2ccc(NS(C)(=O)=O)cc2c1C(=O)c1ccc(OCCCN(CCCC)CCCC)cc1 | inactive | inactive | inactive; activator | inactive | – | –
2 | CN(Cc1cc(Br)cc(Br)c1N)C1CCCCC1 | inactive | – | – | – | inactive | inactive
3 | CC1=NN(c2ccccc2)C(=O)C1 | inactive | – | inactive | – | inactive | inactive
4 | CN(C)c1ccc(C(=C2C=CC(=[N+](C)C)C=C2)c2ccc(N(C)C)cc2)cc1 | inactive | – | – | – | 9.38 µM (active) | 3.7 µM (active)
5 | Cc1cc(NS(=O)(=O)c2ccc(N)cc2)no1 | inactive | – | – | – | inactive | –
6 | Cc1cccc(N(C)C(=S)Oc2ccc3ccccc3c2)c1 | inactive | – | – | – | inactive | –
7 | COc1nc(N)nc2c1ncn2[C@@H]1O[C@H](CO)[C@@H](O)[C@@H]1O | inactive | – | – | – | inactive | –
8 | NS(=O)(=O)c1cc2c(cc1Cl)NC(C(Cl)Cl)NS2(=O)=O (stereo not given) | inactive | – | – | – | inactive | inactive
9 | CC(C)Cn1cnc2c(N)nc3ccccc3c21 | inactive | – | – | – | inactive | inactive
10 | CN(C)CCc1c[nH]c2ccc(C[C@H]3COC(=O)N3)cc12 | inactive | inactive | inactive | inactive | inactive | –
11 | O=P(O)(O)C(O)(Cc1cccnc1)P(=O)(O)O | inactive | – | inactive [at 4.91 µM] | – | inactive | inactive
12 | CN(C)CCc1c[nH]c2ccc(CS(=O)(=O)N3CCCC3)cc12 | inactive | – | – | – | inactive | inactive
13 | Cn1c(=O)c2c(ncn2CC(O)CO)n(C)c1=O (stereo not given) | inactive | – | – | – | inactive | inactive
14 | S=P(N1CC1)(N1CC1)N1CC1 | inactive | – | – | inactive | inactive | inactive
